This is a sample that favours compounds with a hit; in the whole collection about 2.8% have one here.
B2AR ag = activates human beta-2 adrenergic receptor causing internalization; P07550; Am2.2-beta2AR cells, FAP receptor internalization, flow cytometry; response, % (test concentration not listed); hit rate 0.43% among 340,000; AID 504454;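 active means response above a set limit, near 3 SD of response in nonfluorescent compounds, cut at about 42% in these data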
MITF TRPM1 inh = MITF TRPM1 promoter inhibition in SK-MEL-5 cells | SK-MEL-5 TRPM1 promoter luciferase, 24 h | inhibition, % at 12.5 µM | hit rate 0.83% among 330,000;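 active means mean inhibition across replicates of 60% or more, whatever share of single replicates reaches that level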
KKLEB tox = CF airway cell cytotoxicity counter-screen; activity change (cytotoxicity), % at 5 µM; AID 602141; hit rate 0.36% among 360,000; KKLEB CF airway cells viability, ATPlite luminescence, overnight; stronger effect = lower value; cells stimulated with P. aeruginosa culture filtrate;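 active means corrected activity change at or below -50% at 5 µM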
CF NFkB inh = inhibitors of cystic fibrosis induced NF-kB | KKLEB NF-kB-GFP reporter, PAF-induced, GFP fluorescence overnight | hit rate 0.86% among 360,000 | inhibition, % at 5 µM;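 active means at least 50% inhibition at 5 µM, scaled per plate between neutral and stimulator controls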;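 further: PAF is a Pseudomonas aeruginosa culture filtrate used as stimulus; plate controls were PAF-stimulated DMSO wells for no effect and unstimulated DMSO wells for full effect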
HIF-2a block = blocks HIF-2a reporter activity; 786-0 RCC cells HIF-2a reporter, luciferase luminescence, overnight; inhibition, % at 18.8 µM; hit rate 0.72% among 360,000; AID 624352;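 active means inhibition of the luminescence signal of 40% or more relative to plate controls, in a single-dose primary screen at 18.75 µM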
Peg3 prom inh-1 = inhibitors of Peg3 promoter | HeLa PEG-Prom luciferase reporter, luminescence, overnight | inhibition, % at 20 µM | hit rate 1.7% among 360,000 | AID 588405;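 active means inhibition of at least 50% at 20 µM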
Peg3 prom inh-2 = Peg3 promoter inhibition confirmation | shares compounds with Peg3 prom inh-1 | HeLa PEG-Prom luciferase reporter, luminescence, overnight | inhibition, % at 20 µM | hit rate 84% among 1,300 | AID 602417;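 active means at 20 µM dose, 40% or more inhibition averaged across four replicates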
CF NFkB inh conf = confirmation of cystic fibrosis induced NF-kB inhibitors; shares compounds with CF NFkB inh; KKLEB CF airway cells, PAF-induced NF-kB-GFP fluorescence, overnight; inhibition, % at 5 µM; hit rate 64% among 1,300; in the data active means inhibition above about 40%;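 further: stimulus PAF is a Pseudomonas aeruginosa filtrate and not platelet activating factor; plate controls were DMSO wells with stimulus for no effect and unstimulated DMSO wells for full effect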
Mdm2 MdmX conf = confirmation of inhibitors of human Mdm2/MdmX interaction, set 2. inhibition, % at 8 µM. shares compounds with HIF-2a block. hit rate 99% among 740. AID 504601. SaOS-2 split-luciferase Mdm2/MdmX complementation, luminescence;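 active means mean inhibition of the luminescence signal across two replicates at or above 26 percent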
Target sequence (O15151 whole entry, looked up): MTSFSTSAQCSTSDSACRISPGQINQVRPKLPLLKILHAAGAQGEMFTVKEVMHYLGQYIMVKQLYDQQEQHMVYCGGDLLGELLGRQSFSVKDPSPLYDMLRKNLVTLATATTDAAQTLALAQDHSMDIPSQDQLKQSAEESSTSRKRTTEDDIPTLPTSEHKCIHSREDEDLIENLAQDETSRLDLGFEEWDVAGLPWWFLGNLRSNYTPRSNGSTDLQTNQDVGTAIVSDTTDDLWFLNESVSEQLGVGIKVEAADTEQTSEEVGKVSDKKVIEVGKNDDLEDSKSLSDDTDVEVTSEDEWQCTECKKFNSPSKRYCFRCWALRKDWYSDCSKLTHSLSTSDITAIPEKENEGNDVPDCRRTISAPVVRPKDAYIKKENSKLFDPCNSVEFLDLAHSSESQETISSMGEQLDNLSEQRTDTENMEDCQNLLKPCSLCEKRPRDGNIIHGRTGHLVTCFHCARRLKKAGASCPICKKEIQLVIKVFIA
Target sequence (Q00987 whole entry, looked up): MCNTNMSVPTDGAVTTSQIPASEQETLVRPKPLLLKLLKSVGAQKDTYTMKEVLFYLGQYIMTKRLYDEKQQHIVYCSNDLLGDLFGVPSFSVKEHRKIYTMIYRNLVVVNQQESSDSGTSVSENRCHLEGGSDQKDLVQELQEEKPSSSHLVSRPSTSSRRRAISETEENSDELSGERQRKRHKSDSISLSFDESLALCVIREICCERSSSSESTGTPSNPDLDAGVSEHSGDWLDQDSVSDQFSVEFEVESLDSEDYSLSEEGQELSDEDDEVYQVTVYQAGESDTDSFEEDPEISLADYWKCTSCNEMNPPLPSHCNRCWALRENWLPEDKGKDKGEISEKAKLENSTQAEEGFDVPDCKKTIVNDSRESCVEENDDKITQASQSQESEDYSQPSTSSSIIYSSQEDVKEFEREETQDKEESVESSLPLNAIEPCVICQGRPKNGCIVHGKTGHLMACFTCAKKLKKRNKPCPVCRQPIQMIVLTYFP
HIF-2a conf = confirmation of HIF-2a inhibitors; shares compounds with HIF-2a block; 786-0 RCC cells, HIF-2a luciferase reporter luminescence, overnight; inhibition, % at 18.8 µM; hit rate 56% among 1,800;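 active means mean inhibition across four replicates of at least 40 percent at the single tested concentration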
HIF-1a cs = counter-screen for HIF-2a inhibitors: HIF-1a inhibition in MiaPaCa-2 cells | inhibition, % at 18.8 µM | MiaPaCa-2 HIF-1a luciferase reporter, desferoxamine, overnight | shares compounds with HIF-2a block | hit rate 72% among 1,800 | AID 651589;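 active means mean inhibition of the reporter signal across four replicates at the single tested dose of 50% or more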
An asterisk follows results filed as active.

Results for S=C(Nc1ccccc1)N1CCN(C/C=C/c2ccccc2)CC1 ?
B2AR ag: -15; MITF TRPM1 inh: -5; KKLEB tox: -3; CF NFkB inh: 18; HIF-2a block: 15; Peg3 prom inh-1: 15

What do the screens show for `Cc1ccc(-n2cc(-c3ccccc3)c3c(N4CCN(C)CC4)ncnc32)cc1`?
B2AR ag: 0; MITF TRPM1 inh: -14; KKLEB tox: -21; CF NFkB inh: 20; HIF-2a block: 17; Peg3 prom inh-1: 41

How did CCCCCCCNC(=O)C1(CC2CC(c3cccc(Br)c3)=NO2)CCNCC1 (stereo not drawn) do in these assays?
B2AR ag: 27; MITF TRPM1 inh: 99*; KKLEB tox: -23; CF NFkB inh: 26; HIF-2a block: -74; Peg3 prom inh-1: 99*; Peg3 prom inh-2: 99*; Mdm2 MdmX conf: 103*

How did CN(C)CCCNC(=O)C[C@H]1C[C@H](C(=O)N2CCCCC2)[C@@]2(C)c3[nH]c4ccc(Cl)cc4c3CCN2C1=O do in these assays?
B2AR ag: 0; MITF TRPM1 inh: -24; KKLEB tox: -14; CF NFkB inh: 5; HIF-2a block: -9; Peg3 prom inh-1: -21

What do the screens show for `Cc1ccc2nc(C)cc(Nc3ccc([N+](=O)[O-])cc3)c2c1`?
B2AR ag: 16; MITF TRPM1 inh: 84*; KKLEB tox: -24; CF NFkB inh: -72; HIF-2a block: 53*; Peg3 prom inh-1: 104*; Peg3 prom inh-2: 98*; HIF-2a conf: 12; HIF-1a cs: 95*

Results for Nc1nc(CCl)nc(Nc2cccc3ccccc23)n1 ?
B2AR ag: 15; KKLEB tox: -80*; CF NFkB inh: 83*; HIF-2a block: 40*; Peg3 prom inh-1: 64*; Peg3 prom inh-2: 72*; Mdm2 MdmX conf: 102*

What do the screens show for `N=c1c2c(-c3ccccc3)c(-c3ccccc3)n(Cc3ccco3)c2ncn1Cc1ccccc1`?
B2AR ag: 3; MITF TRPM1 inh: 6; KKLEB tox: 7; CF NFkB inh: -19; HIF-2a block: 22; Peg3 prom inh-1: 9

Results for CC(=O)N1c2ccccc2Sc2ccc3ccccc3c21 ?
KKLEB tox: 13; CF NFkB inh: -20; HIF-2a block: 21; Peg3 prom inh-1: 17

How did C(=N\Nc1nc2ccccc2[nH]1)/c1ccccn1 do in these assays?
B2AR ag: -1; MITF TRPM1 inh: 83*; KKLEB tox: -43; CF NFkB inh: -30; HIF-2a block: 73*; Peg3 prom inh-1: 86*; Peg3 prom inh-2: 76*; HIF-2a conf: -19; HIF-1a cs: -36

Results for COc1cc(OC)cc(C(=O)NNC(=O)c2ccccn2)c1 ?
B2AR ag: 5; MITF TRPM1 inh: 21; KKLEB tox: 4; CF NFkB inh: -19; HIF-2a block: -12; Peg3 prom inh-1: 32

How did O=C(CCl)N1N=C(c2ccco2)CC1c1cccs1 (stereo not drawn) do in these assays?
B2AR ag: 4; MITF TRPM1 inh: 74*; KKLEB tox: -20; CF NFkB inh: 58*; HIF-2a block: 40*; Peg3 prom inh-1: 90*; Peg3 prom inh-2: 78*; CF NFkB inh conf: 27; HIF-2a conf: -6; HIF-1a cs: 73*

What do the screens show for `Cc1ccc2nc(NC(=O)CSCC(=O)OCC(=O)c3ccc(Br)cc3)sc2c1`?
B2AR ag: 4; MITF TRPM1 inh: 49; KKLEB tox: 0; CF NFkB inh: 13; HIF-2a block: 57*; Peg3 prom inh-1: 52*; Peg3 prom inh-2: 65*; HIF-2a conf: 51*; HIF-1a cs: 86*

How did Cc1ccccc1CN(C)C[C@@H]1OCc2cnnn2CCCC(=O)N([C@H](C)CO)C[C@H]1C do in these assays?
KKLEB tox: -7; CF NFkB inh: 7; HIF-2a block: 8; Peg3 prom inh-1: -15

What do the screens show for `COc1ccc(OC)c(S(=O)(=O)N(C)CC(=O)N2CCCCC2)c1`?
B2AR ag: 1; MITF TRPM1 inh: 4; KKLEB tox: -5; CF NFkB inh: -22; HIF-2a block: 7; Peg3 prom inh-1: -3

What do the screens show for `CC(=O)CSc1ccc(-c2nc3cc(C)c(C)cc3[nH]2)cn1`?
B2AR ag: 21; MITF TRPM1 inh: 83*; KKLEB tox: -17; CF NFkB inh: -6; HIF-2a block: 67*; Peg3 prom inh-1: 84*; Peg3 prom inh-2: 71*; HIF-2a conf: 85*; HIF-1a cs: 100*

Results for CCC1=C(CC2NCCc3ccccc32)CC2c3cc(OC)c(OC)cc3CCN2C1 (stereo not drawn) ?
B2AR ag: 3; MITF TRPM1 inh: 70*; KKLEB tox: -12; CF NFkB inh: 63*; HIF-2a block: 41*; Peg3 prom inh-1: 61*; Peg3 prom inh-2: 80*; CF NFkB inh conf: 72*; HIF-2a conf: 39; HIF-1a cs: 104*

Results for Cc1nc2ccc(C(=O)N(C)Cc3ccccc3)cn2c1N(C)C(=O)CCc1ccccc1 ?
KKLEB tox: -6; CF NFkB inh: 8; HIF-2a block: -5; Peg3 prom inh-1: 4

What do the screens show for `O=[N+]([O-])c1ccc(-c2nc(C(Cl)Cl)c3ccccc3n2)cc1`?
B2AR ag: 6; MITF TRPM1 inh: 66*; KKLEB tox: -46; CF NFkB inh: 33; HIF-2a block: -29; Peg3 prom inh-1: 64*; Peg3 prom inh-2: 34; Mdm2 MdmX conf: 102*

How did CC(=O)C(=Cc1cccc(C#N)c1)C(=O)c1ccccc1 do in these assays?
KKLEB tox: -7; CF NFkB inh: 56*; HIF-2a block: 94*; Peg3 prom inh-1: 104*; Peg3 prom inh-2: 19; CF NFkB inh conf: -61; HIF-2a conf: 28; HIF-1a cs: 87*

Results for CCC1(O)C(=O)OCc2c1cc1n(c2=O)Cc2cc3cc(O)ccc3nc2-1 (stereo not drawn) ?
B2AR ag: 7; MITF TRPM1 inh: 70*; KKLEB tox: -27; CF NFkB inh: 84*; HIF-2a block: 52*; Peg3 prom inh-1: 63*; Peg3 prom inh-2: 52*; CF NFkB inh conf: 110*; HIF-2a conf: 17; HIF-1a cs: 102*

How did Cc1ccc(NS(=O)(=O)c2cc3c4c(cccc4c2)C(=O)NC3=O)cc1C do in these assays?
B2AR ag: 6; MITF TRPM1 inh: 8; KKLEB tox: -2; CF NFkB inh: 1; HIF-2a block: 54*; Peg3 prom inh-1: 57*; Peg3 prom inh-2: 60*; HIF-2a conf: 29; HIF-1a cs: 102*
